Assay outcomes deposited in PubChem BioAssay by Sanford-Burnham Center for Chemical Genomics.
TROY signal inh = TROY signaling inhibition. Q293 LMP1-TROYcd NF-kB luciferase reporter, 4 h. 0.98% of 360,000 active. inhibition, % at 10 µM;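 active = compounds whose plate-normalised and pattern-corrected inhibition of the luciferase reporter signal at the single screening dose is 50% or more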
KKLEB cytotox = CF airway cell cytotoxicity counter-screen; KKLEB CF airway cells viability, ATPlite luminescence, overnight; stronger effect = lower value; cells stimulated with P. aeruginosa culture filtrate; activity change (cytotoxicity), % at 5 µM; 0.36% of 360,000 active; AID 602141;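 active = corrected activity change at or below -50% at 5 µM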
CF NFkB block = blocks PAF-induced NF-kB reporter in cystic fibrosis cells; inhibition, % at 5 µM; KKLEB NF-kB-GFP reporter, GFP fluorescence overnight; 0.86% of 360,000 active; AID 588850;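 active = at least 50% inhibition at 5 µM, scaled per plate between neutral and stimulator controls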;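 also: PAF is a Pseudomonas aeruginosa culture filtrate used as stimulus; plate controls were PAF-stimulated DMSO wells for no effect and unstimulated DMSO wells for full effect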
Peg3 promoter = Peg3 promoter activity inhibition | HeLa PEG-Prom luciferase reporter, luminescence, overnight | inhibition, % at 20 µM | 1.7% of 360,000 active | AID 588405;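 active = inhibition of at least 50% at 20 µM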
HIF-2a inh = inhibitors of HIF-2a. 0.72% of 360,000 active. 786-0 RCC cells HIF-2a reporter, luciferase luminescence, overnight. inhibition, % at 18.8 µM. AID 624352;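 active = inhibition of the luminescence signal of 40% or more relative to plate controls, in a single-dose primary screen at 18.75 µM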
TWEAK Fn14 block = inhibitors of TWEAK-Fn14 interaction signaling; inhibition, % at 10 µM; TWEAK-stimulated Fn14 reporter cells, luciferase luminescence, 8 h; AID 1159606; 2% of 360,000 active; in the data active = inhibition above about 50%
An asterisk follows results filed as active; . = no result given. Hits are enriched below; roughly 4% of the tested compounds scored in any of these assays.

SMILES	TROY signal inh	KKLEB cytotox	CF NFkB block	Peg3 promoter	HIF-2a inh	TWEAK Fn14 block
Cc1cccc(-c2nc(CSc3nc4c(c(=O)[nH]3)CCC4)c(C)o2)c1	51*	-13	3	19	6	49
COc1cc(/C=N/NC(=O)c2cccc(C(=O)N/N=C/c3ccc(O)c(OC)c3)n2)ccc1O	-2	0	-7	5	11	3
CCOc1ccccc1/C=N/NC(=O)CNC(=O)c1cccs1	14	-2	2	6	5	9
CC(C)(C)OC(=O)N1CCC(NC(=O)c2nc[nH]c2C(=O)NCC(=O)OCc2ccccc2)CC1	13	-2	16	55*	3	16
CN(C)S(=O)(=O)c1cccc(-n2sc3ccccc3c2=O)c1	-39	-9	30	-58	-22	-13
O=C(NCC1CCCO1)c1c(O)c2cccc3c2n(c1=O)CCC3 (centres undefined)	-24	1	-5	0	-29	-25
CCOc1ncccc1C(=O)Nc1ccc(C)c(S(=O)(=O)N2CCCCCC2)c1	28	-5	8	20	11	63*
COc1ccc2nc(C)cc(Sc3nc4ccccc4s3)c2c1	35	-44	64*	67*	33	88*
O=C(c1cnccn1)N1CCN(c2ccccc2)CC1	18	-4	13	-5	3	6
CC(C)CCn1cnc2c(sc3nc4c(cc32)CSC(C)(C)C4)c1=O	67*	-9	9	-272	-90	68*
COc1ccc(-c2ccc(C(=O)Nc3cccc(NS(C)(=O)=O)c3)c3occc23)c(C)c1	43	8	28	17	-109	59*
CN1CCN(c2ccccc2NC(=O)c2ccc([N+](=O)[O-])o2)CC1	-4	-15	32	61*	-1	8
O=C(Nc1ccc(OC(F)F)cc1)Nc1cccc(C(F)(F)F)c1	46	-52*	63*	0	-19	59*
N/C(=N\OC(=O)c1ccc(Br)cc1)c1ccccc1	-7	-8	-6	-250	-262	27
CN(C)c1ccc(C=C2C=CC=C2)cc1	9	10	-4	-99	10	62*
S=c1nc[nH]c2nc[nH]c12	7	-23	-7	39	-73	-15
Nc1c(C(O)(C(F)(F)F)C(F)(F)F)cc(C(O)(C(F)(F)F)C(F)(F)F)c2ccccc12	52*	-8	2	34	41*	44
CC(=O)c1cn(CCOc2cc(C)ccc2C)c2ccccc12	0	3	-7	2	4	100*
Cc1ccc(C(=O)NCCN2C3=NC[C@@H](Cc4ccccc4)N3C[C@H]2Cc2ccc(O)cc2)cc1Br	9	5	-2	79*	6	3
CCOC(=O)c1c(-c2ccc(C)cc2)csc1NC(=O)c1cccc(N2C(=O)CCC2=O)c1	-2	-12	21	38	15	-13
NNC(=O)c1cccc(COc2ccccc2Br)c1	-58	8	-1	-259	-69	-16
O=C1c2ccccc2C(Nc2ccc3c(c2)OCCO3)N1c1ccccn1 (centres undefined)	46	4	-37	32	3	63*
CC1=C(C(=O)Nc2ccccc2)C(c2ccco2)C(C#N)=C(SCC(=O)OC(C)C)N1 (centres undefined)	14	5	-8	9	20	59*
COC(CNC(=O)C1CCCN1C(=O)OCc1ccccc1)OC (centres undefined)	7	-8	3	-16	11	17
Cc1cc(C)c(C#N)c(SCC(=O)Nc2ccccc2C(N)=O)n1	60*	-21	-14	-222	-178	10
SMILES	TROY signal inh	KKLEB cytotox	CF NFkB block	Peg3 promoter	HIF-2a inh	TWEAK Fn14 block
CCOC(=O)C1(CCCc2ccccc2)CCN(C2CCSCC2)CC1	2	-27	30	7	6	55*
CC1CCCN(S(=O)(=O)CCNC(=O)c2ccc3c(c2)OCO3)C1 (centres undefined)	-23	14	8	-5	0	-18
CC1CNC(=S)N(c2ccccc2)C1=O (centres undefined)	-2	-1	-12	62*	6	14
CN(CC(=O)Nc1ccc(F)cc1)C(=O)CN1C(=O)c2cccc([N+](=O)[O-])c2C1=O	4	-18	4	-4	7	-4
CCCCCCc1cc2cc(S(=O)(=O)c3ccc(Cl)cc3)c(=O)oc2cc1O	53*	-17	39	45	-18	44
CC(=O)c1ccc(N2CCN(C3CCC(C(C)(C)C)CC3)CC2)cc1 (centres undefined)	-5	-2	14	19	18	-16
O=P(c1ccccc1)(c1ccccc1)c1nc(-c2ccccc2)oc1NCc1ccccc1	29	-1	14	32	24	10
Cc1ccc(-c2ccc(CCC(=O)O)n2NC(=O)c2ccco2)cc1	.	5	-15	-14	-23	77*
COc1cccc(-c2nc(C(=O)NCC3CCCO3)cc3c2[nH]c2ccccc23)c1 (centres undefined)	2	4	-44	56*	-10	34
O=C(Nc1ccc2oc(-c3ccccc3)nc2c1)C1CCCO1 (centres undefined)	-99	5	-20	-285	-241	3
O=C(Nc1ccn(CCOC(=O)c2ccccc2)c(=O)n1)c1ccccc1	54*	14	-8	-36	-3	-10
Cc1ccc2oc(=O)n(Cc3ccccc3)c2c1	-1	-5	5	4	9	-4
CCOCCCNC(=O)/C(C#N)=C/c1ccc([N+](=O)[O-])o1	12	9	-6	101*	34	-2
CCOc1cc(/C=C/C(=O)Nc2ccc(C(=O)NCCN(CC)CC)cc2)ccc1OCC(C)C	-8	-34	13	104*	21	-28
COc1ccc(CC(=O)N(Cc2ccccc2)c2cccc(C)c2)cc1OC	-5	-6	1	6	3	9
COc1ccc(-c2cnc3c(NC(C)=O)cc(-c4ccc(C(=O)NC5CC5)cc4)cn23)cc1OC	7	-13	46	36	2	-32
C[C@]12C=CC(=O)C=C1CC[C@@H]1[C@@H]2C(=O)C[C@@]2(C)[C@H]1CC[C@]2(O)C(=O)COC(=O)CCC(=O)O	-15	2	0	-23	10	8
O=C(Nc1nnc([C@H]2C[C@H](O)[C@@H](CO)O2)s1)c1ccc(Oc2ccccc2)cc1	-22	13	7	-43	-49	-8
